Over roughly 59,000 sequences, the read-out has its median near -0.00055; the lowest 2% begin near -2. The sample as a whole holds a higher share of the lowest values than the screen did.

The nature of the assay: Identification of proteins required for the processing of the EWS-FLI1 nascent transcript.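 Note: robust z of luciferase light less the median z of siRNAs with the same seed.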 Conditions: TC32 Ewing sarcoma NR0B1-luc vs CMV-luc (EWS-FLI1 target promoter against control promoter), 48 h; screened at 20 nM (by protocol). The procedure:
Ewing sarcoma (ES) cells depend on the EWS-FLI1 fusion transcription factor for cell survival. Using an assay of EWS-FLI1 activity and genome-wide siRNA screening we have identified proteins required for the processing of the EWS-FLI1 nascent transcript. Parallel genome-wide siRNA-mediated RNAi screens were conducted in Ewing sarcoma TC32 cell lines expressing a luciferase (luc) reporter protein driven by either the promoter of the EWS-FLI1 target gene NR0B1 (TC32-NR0B1-luc) or the CMV promoter (TC32-CMV-luc). Luciferase activity was assessed 48 hours post siRNA-transfection.
Twenty microl of serum-free media containing Lipofectamine RNAiMax (0.05 microl) was added to wells containing siRNA (0.8 pmol). Lipid and siRNA were allowed to complex for 45 min at ambient temperature before addition of 600 cells in RPMI-1640, 20% FBS to yield final transfection mixtures containing 20 nM siRNA in RPMI-1640, 10% FBS. Luciferase expression was measured using OneGlo (Promega, Madison, WI). The genome-wide screening campaign was conducted using Ambion's human genome library version 4.1 (Ambion, Austin TX). This library targets approximately 21000 human genes, three siRNAs per gene. Each siRNA is arrayed in an individual well of a 384-well plate. Parallel transfections were conducted in TC32-NR0B1-luc and TC32-CMV-luc cell lines and luciferase expression (OneGlo, Promega) was assayed 48 h later on a PerkinElmer Envision 2104 Multilabel plate reader (PerkinElmer, Waltham, MA). Qiagen's AllStars Negative control was incorporated on all screening plates for normalization (16 wells per plate). Qiagen, Germantown, MDsiGL4 was incorporated as a positive transfection control (16 wells per plate) on all plates. […] The raw luciferase data for the NR0B1- and CMV-luc screens were normalized and z-score-MAD transformed using standard methods (Chung et al., 2008). The miRNA-like seed sequence of every siRNA was determined and the median z-score for all siRNA sequences with the same seed sequence was calculated. This z-score was subtracted from the z-score associated with each siRNA with that seed sequence to generate a seed-adjusted z-score value (Z) that was used when the results for the three siRNAs corresponding to each gene were compared (Marine et al., 2012)
For the sequence UGAACUUCUGGAGUCCCUC against CCDC115, the seed-corrected z-score was 1.1.

Take AAAGUCUCCAGUUAAUAGC against MRPL46: the seed-corrected z-score was 1.41.

UAGAUAAUCUUGAACCUUC against UGP2 returned a seed-corrected z-score of 0.118.

The sequence UACGUAAGAAAUAGGAACG against OR6C76 had a seed-corrected z-score of -2.11.

UCUAAUUCCAGGUAAAUUU against GOLT1B showed a seed-corrected z-score of 0.519.

In turn, UCUGAUCUCACGGAUGAAG against RASEF registered a seed-corrected z-score of 0.117.

Regarding AUUGUGGUAGUAGUGUUGG against NUP62CL, the seed-corrected z-score is -2.29.

Sequence UCUGGGAAAACAUGGUUGU against DUBR displayed a seed-corrected z-score of -1.17.

Sequence UUCCCAUUGAUACUCAUGG against LECT1 showed a seed-corrected z-score of -0.035.

Sequence UGUACUUUGGAACUAGUCC against ENKUR gave a seed-corrected z-score of 0.00323.

Take UAUGUUGUCACUAGUCAGC against PNPLA7: the seed-corrected z-score is -0.38.

In turn, UCCGUUCAUAGUCUUCUCC against CSPP1 displayed a seed-corrected z-score of -2.12.

The sequence UGAUCUGCUAGGCAAGAGG against FASTKD1 showed a seed-corrected z-score of -0.665.

The sequence UUCCUAAUAAACCCAGCGC against SOWAHD gave a seed-corrected z-score of -0.0823.

On to ACAGUUAUUCUGUCCAUCG against LDLRAD3, for which the seed-corrected z-score was -6.33.

Consider UGACGUAUAUCAAUGCUCC against RRAGC, for which the seed-corrected z-score was determined as -0.322.

Sequence AAAUGUGAACCUGUGCUUG against MTUS2-AS1 displayed a seed-corrected z-score of 1.42.

For the sequence AAACCUUUUGCAUCUAUGG against GSTA12P, the seed-corrected z-score was 0.753.

As to UUUGUGAUAGACUUCUUUC against CFAP126, the seed-corrected z-score was 1.14.

On to UCUGUUCGAAAGUCAAAGC against SRBD1, for which the seed-corrected z-score was found to be -0.955.

Consider AAUGAUCACAUCGAUAGUG against SGMS2, for which the seed-corrected z-score was -2.21.

UUGGAGCAAAAUACAGUGG against NQO1 returned a seed-corrected z-score of 0.331.

AUAUGACCUACUACCAUCC against LURAP1: the seed-corrected z-score amounted to 0.3.

For UCCUUGUACACGGCCAGCU against PCED1CP, the seed-corrected z-score is 0.3.

AAUGUAGUAAAUGCAAGUU against C3orf79 came in with a seed-corrected z-score of -0.0591.

In turn, UGUAGCUGAAGAAUAUUCC against ZBTB24 registered a seed-corrected z-score of -2.4.

On to UUUUCCUUAAUUAACGGCA against DTYMK, for which the seed-corrected z-score is -0.22.

As to UAUUGUGAUAUAGGCACCG against WDR26, the seed-corrected z-score is -1.57.

Sequence UUCGUGUAGACUGACCUUC against LRCH1 showed a seed-corrected z-score of -9.4.

In turn, ACAAUUUUAGCUGUAACCC against OC90 yielded a seed-corrected z-score of 0.989.

Turning to UAGCAUGUAACGUGUGACC against CNTNAP1, the seed-corrected z-score was -0.734.

Consider UUUGUUGUAGUCACAUUCC against S100A3, for which the seed-corrected z-score was found to be -1.11.

On to UUAGGGUCAGGAGCAGACA against CYP2F1, for which the seed-corrected z-score is -0.167.

The sequence UAUCUUGACCAAAUAAACC against MPC2 yielded a seed-corrected z-score of 0.235.

Turning to AGCUUGUAAACACUUCUGC against RGN, the seed-corrected z-score was -2.52.

AGUUCGAUUAGCUAAGGCC against SYNRG registered a seed-corrected z-score of -0.0555.

Take UAAAGAGUGGUGUUGGUGG against RSPH3: the seed-corrected z-score was -0.756.

UUCUUUAUGCACAACUCCC against MYO1C yielded a seed-corrected z-score of -2.91.

UGAACUCCUCUGCAUAUUC against HLA-F returned a seed-corrected z-score of 0.183.

As to AAUAGUACCACCAAAGCAC against ELOVL2, the seed-corrected z-score came out at -0.0356.

Regarding AUAGUUACAGAGGCAAGAG against MESTP3, the seed-corrected z-score was 1.98.

As for UAAUCGUUGGGAUCCAGUC against PCDHA13, the seed-corrected z-score is 0.188.

UCCAGUUGUAUGUAAGGGC against ZDHHC6 registered a seed-corrected z-score of -1.09.

Turning to UGUCGAAACAGGAGGCGCU against ZNF579, the seed-corrected z-score is -1.11.

As to UUUCUUAACUGAGUUCCUC against BMF, the seed-corrected z-score worked out at -0.0574.

In turn, ACUCUUAUCAGGCACAUCC against IMPAD1 gave a seed-corrected z-score of -0.93.

The sequence UAUAUAUCGCCCAUCUCUC against OARD1 showed a seed-corrected z-score of -0.737.

In the case of AAGUCUGCGAUUAAAGCUG against DTNBP1, the seed-corrected z-score was -2.27.

UAUAAGUUUCCUCCCAUGC against TM6SF1: the seed-corrected z-score worked out at 0.269.

UUUGUAGUUGUUCCCAUGC against TTPA registered a seed-corrected z-score of -0.714.

In turn, AAACUUAUACUUCUGGUAC against VBP1 gave a seed-corrected z-score of -0.149.

In turn, AUGUCCUUAAAUUCACUCU against GJB2 displayed a seed-corrected z-score of -2.43.

Turning to UUUUCGCUACUUGAGUUGC against SLC35F5, the seed-corrected z-score came to -1.12.

With UUUGAUGAUCUGUAAGGCC against CNOT10, the seed-corrected z-score was -2.03.

In the case of UUUUCAAACAGGUAACAGC against ATM, the seed-corrected z-score amounted to 0.359.

In turn, AAAUCUUACAGACUGGUUC against BEX1 registered a seed-corrected z-score of -0.486.

For the sequence AGCCUUAGACGUGCAGUUG against RPL36AP31, the seed-corrected z-score is -2.33.

Sequence UCCAGCUGAACUGUCACUC against TBX10 returned a seed-corrected z-score of -0.201.

In the case of UCAGGUACUCUAACACCGC against HIST1H2AC, the seed-corrected z-score was -0.00982.

UAAGCAUCCAGUAGGCAGG against XBP1 had a seed-corrected z-score of -3.08.

UUCGAUGUCACAGGUCUGC against RGS14 had a seed-corrected z-score of -0.247.

The sequence UGAGUUUCGCGCUCUCUCC against SLC17A7 came in with a seed-corrected z-score of -2.93.

As for UUGAUAUAAACUCUGACAC against PDE4D, the seed-corrected z-score was found to be 0.567.

UAACCGACUGGGUAGAGCG against EMC4: the seed-corrected z-score is 0.348.

Consider UCUUCUUCCAGUAUAAGGC against KITLG, for which the seed-corrected z-score is 0.53.

Sequence UAGUUGUCAGUGAAGACUG against VIP yielded a seed-corrected z-score of -2.09.

These data come from PubChem BioAssay AID1159506 (National Center for Advancing Translational Sciences (NCATS), 2015).
